# Values of other authors, collected in PubChem BioAssay AID977611.
# Out of some 3,900 compounds screened, about 3,900 (100%) were called active. The limit is not given here; nearly all actives have Kd up to about 4200 µM. The set was probably picked from earlier hits. This is one part of the list. Starred links: 1 amine or outer side, 2 acyl side, 3 side chain; linkers in the order of their positions; H or OH if unused. *1 amine or outer side, *2 acyl side, *3 side chain or, on linkers, in order; H or OH if unused. Where a SMILES comes first, the peptide text is derived from it. Non-standard residues stand in square brackets, D forms with d. Square brackets hold non-standard residues; d marks the D form. Residues, ends and D or L forms follow the SMILES beside them. Peptide text beside a SMILES is read from it. [ ]: non-standard residue; d: D form. * marks the point of attachment. X1 = O=C([C@H](Cc1ccc(O[P+](O)(O)O)cc1)N[*:1])[*:2]; Orn(CH(NH2)2) = NC(N)NCCC[C@H](N)C(=O)O; AMC = Cc1cc(=O)oc2cc(N*)ccc12
# Assay: PubChem AID 977611
# Details: PDB protein-ligand complexes, literature Kd
compound,measurement,setting,value
CC(C)C[C@H](NC(=O)[C@@H](NC(=O)[C@@H](N)[C@@H](C)O)C(C)C)C(=O)NCC(=O)N[C@@H](CCCCN)C(=O)N[C@@H](CCCNC(N)N)C(=O)N[C@@H](CCCCN)C(=O)O (H-TVLGK[Orn(CH(NH2)2)]K-OH),Kd,"protein: IMPORTIN SUBUNIT ALPHA-1A, PDB entry 4b8p",0.14 µM (active)
CSCC[C@H](NC(=O)[C@H](Cc1cnc[nH]1)NC(=O)[C@H](CCC(N)=O)NC(=O)[C@H](CCCNC(N)N)NC(=O)[C@H](CCC(=O)O)NC(=O)[C@H](Cc1ccccc1)NC(=O)[C@H](CCCCN)NC(=O)[C@H](C)NC(=O)[C@H](C)NC(=O)[C@H](C)NC(=O)[C@@H](NC(=O)[C@H](CCC(=O)O)NC(=O)[C@@H](N)CCCCN)[C@@H](C)O)C(=O)N[C@@H](CC(=O)O)C(=O)N[C@@H](CO)C(N)=O (H-KETAAAKFE[Orn(CH(NH2)2)]QHMDS-NH2),Kd,"protein: Ribonuclease S(RNase S), PDB entry 1j7z",0.02 µM (active)
same,Kd,"protein: Ribonuclease S(RNase S), PDB entry 1j80",0.3 µM (active)
same,Kd,"protein: Ribonuclease S(RNase S), PDB entry 1j81",0.08 µM (active)
CC(C)C[C@H](NC(=O)[C@@H](NC(=O)[C@@H](N)CO)C(C)C)C(=O)NCC(=O)N[C@@H](CCCCN)C(=O)N[C@@H](CCCNC(N)N)C(=O)N[C@@H](CCCCN)C(=O)N[C@@H](CCCNC(N)N)C(=O)N[C@@H](Cc1cnc[nH]1)C(=O)O (H-SVLGK[Orn(CH(NH2)2)]K[Orn(CH(NH2)2)]H-OH),Kd,"protein: IMPORTIN SUBUNIT ALPHA-1A, PDB entry 2yns",0.025 µM (active)
CC(C)C[C@H](N)C(=O)NCC(=O)N[C@@H](CCCCN)C(=O)N[C@@H](CCCNC(N)N)C(=O)N[C@@H](CCCCN)C(=O)N[C@@H](Cc1ccc(O)cc1)C(=O)O (H-LGK[Orn(CH(NH2)2)]KY-OH),Kd,"protein: IMPORTIN SUBUNIT ALPHA-2, PDB entry 4ba3",2.9 µM (active)
CSCC[C@H](NC(=O)[C@H](CC(C)C)NC(=O)[C@H](CCCCN)NC(=O)[C@H](CCCCN)NC(=O)[C@H](Cc1cnc[nH]1)NC(=O)[C@H](CCCNC(N)N)NC(=O)[C@@H](N)CO)C(=O)N[C@@H](Cc1ccccc1)C(=O)N[C@@H](CCCCN)C(=O)O (H-S[Orn(CH(NH2)2)]HKKLMFK-OH),Kd,"protein: phospho-CDK2/cyclin A, PDB entry 1h26",2.9 µM (active)
CC(=O)NCCCC[C@H](NC(=O)[C@H](CCCCN)NC(=O)[C@H](Cc1cnc[nH]1)NC(=O)[C@H](CCCNC(N)N)NC(C)=O)C(=O)Nc1ccc2c(C)cc(=O)oc2c1 (Ac-[Orn(CH(NH2)2)]HKK(Ac)-{AMC}),Kd,"protein: NAD-dependent protein deacetylase sirtuin-3, mitochondrial, PDB entry 4fz3",184 µM (active)
CC(C)C[C@H](N)C(=O)NCC(=O)N[C@@H](CCCCN)C(=O)N[C@@H](CCCNC(N)N)C(=O)N[C@@H](CCCCN)C(=O)N[C@@H](CCCNC(N)N)C(=O)N[C@@H](Cc1cnc[nH]1)C(=O)O (H-LGK[Orn(CH(NH2)2)]K[Orn(CH(NH2)2)]H-OH),Kd,"protein: IMPORTIN SUBUNIT ALPHA, PDB entry 2ynr",1.7 µM (active)
CN(C)C1=NC(=O)c2ccccc2C1,Kd,"protein: Caspase-6, PDB entry 4n7j",3.4 µM (active)
NC1=NC(=O)c2ccccc2C1,Kd,"protein: proCaspase-6, PDB entry 4n6g",3.4 µM (active)
CCCCCCCCCCCCCCCC(=O)OC[C@@H](CO[P+](O)(O)OC1[C@H](O)[C@H](O[P+](O)(O)O)C(O[P+](O)(O)O)[C@H](O[P+](O)(O)O)[C@H]1O)OC(=O)CCCCCCCCCCCCCCC (stereo partly drawn),Kd,"protein: Steroidogenic factor 1 SF-1, PDB entry 4qjr",0.08 µM (active)
CCCCCCCCCCCCCCCC(=O)OC[C@@H](CO[P+](O)(O)O[C@@H]1[C@H](O)[C@H](O)[C@@H](O[P+](O)(O)O)[C@H](O[P+](O)(O)O)[C@H]1O)OC(=O)CCCCCCCCCCCCCCC,Kd,"protein: Steroidogenic factor 1 SF-1, PDB entry 4qk4",0.25 µM (active)
H-GASDGSGWSSENNPW-OH,Kd,"protein: protein TolB, PDB entry 2ivz",0.92 µM (active)
H-ATPAWN-OH,Kd,"protein: mRNA-capping enzyme subunit beta Pct1, PDB entry 4pn1",0.68 µM (active)
H-ANSNNPDWDF-OH,Kd,"protein: Humanized KR127 Fab, PDB entry 2eh8",0.011 µM (active)
H-NDWLLPSY-OH,Kd,"protein: Microtubule-associated protein 1 light chain 3 (C32I, C119S, C122S mutation), PDB entry 4eoy",0.326 µM (active)
H-DWDFLPP-NH2,Kd,"protein: Gamma-aminobutyric acid receptor-associated protein, PDB entry 3dow",11.5 µM (active)
CC(C)C[C@H](NC(=O)[C@H](Cc1ccccc1)NC(=O)[C@@H]1CCCN1C(=O)[C@@H](NC(=O)[C@H](CC(C)C)NC(=O)[C@H](CO)NC(=O)[C@H](Cc1c[nH]cn1)NC(=O)[C@H](Cc1c[nH]c2ccccc12)NC(=O)[C@@H]1CCCN1C(=O)[C@H](Cc1ccccc1)NC(=O)[C@@H](N)C(C)C)C(C)C)C(=O)N[C@@H](C)C(=O)N1CCC[C@H]1C(=O)N[C@@H](CO)C(=O)N[C@@H](CCC(N)=O)C(=O)O (H-VFPWHSLVPFLAPSQ-OH),Kd,"protein: Ataxin-1, PDB entry 2m41",8 µM (active)
C=CCO[C@]1(C(=O)O)C[C@@H](O[C@]2(C(=O)O)C[C@@H](O)[C@@H](O)[C@@H]([C@H](O)CO[C@]3(C(=O)O)C[C@@H](O)[C@@H](O)[C@@H]([C@H](O)CO)O3)O2)[C@@H](O)[C@@H]([C@H](O)CO)O1,Kd,"protein: antigen binding fragment of mAb S25-26, PDB entry 4m7j",0.781 µM (active)
CC(=O)N[C@@H](CC(=O)O)C(=O)N[C@H](C(=O)N[C@@H](CCC(=O)O)C(=O)N[C@H](C(=O)N[C@@H](Cc1ccc(O[P+](O)(O)O)cc1)C(=O)N[C@@H](CCC(=O)O)C(=O)N[C@@H](CO)C(=O)N1CCC[C@H]1C(=O)N[C@@H](Cc1ccc(O[P+](O)(O)O)cc1)C(=O)N[C@@H](C)C(=O)N[C@@H](CC(=O)O)C(=O)N1CCC[C@H]1C(=O)N[C@@H](CCC(=O)O)C(N)=O)C(C)C)[C@@H](C)O (Ac-DTEV[X1]ESP[X1]ADPE-NH2),Kd,"protein: C-termainl SH2 domain from phospholipase C-gamma-1 comprising residues 663-759( PLC?), PDB entry 2fci",0.07 µM (active)
CC(C)[C@H](NC(=O)[C@H](CCC(=O)O)NC(=O)[C@@H](NC(=O)[C@@H](N)CC(=O)O)[C@@H](C)O)C(=O)N[C@@H](Cc1ccc(O)cc1)C(=O)N[C@@H](CCC(=O)O)C(=O)N[C@@H](CO)C(=O)N1CCC[C@H]1C(=O)N[C@@H](Cc1ccc(O[P+](O)(O)O)cc1)C(=O)N[C@@H](C)C(=O)N[C@@H](CC(=O)O)C(=O)N1CCC[C@H]1C(=O)N[C@@H](CCC(=O)O)C(=O)O (H-DTEVYESP[X1]ADPE-OH),Kd,"protein: Proto-oncogene vav, PDB entry 2mc1",71 µM (active)
O=C(Nc1ccc(-c2nn[nH]n2)cc1Cc1ccccc1)c1cccc(CC2CCCCC2)n1,Kd,"protein: KSHV Protease, PDB entry 4p3h",1 µM (active)
CN(C)c1cc[n+](Cc2ccc(CCc3ccccc3)cc2)cc1,Kd,"protein: Human choline kinase a1, PDB entry 4cga",0.4 µM (active)
CN(C)c1cc[n+](Cc2ccc(CCCCc3ccc(CN4C=CC(N(C)c5ccc(Cl)cc5)C=C4)cc3)cc2)cc1,Kd,"protein: Human choline kinase a1, PDB entry 4cg8",0.11 µM (active)
CN(C)c1cc[n+](Cc2ccc(-c3ccccc3)cc2)cc1,Kd,"protein: Human choline kinase a1, PDB entry 4cg9",0.62 µM (active)
CN(C)c1cc[n+](Cc2ccc(-c3ccc(Cn4cnc(=N)c5[nH]cnc54)cc3)cc2)cc1,Kd,"protein: CHOLINE KINASE ALPHA, PDB entry 4br3",1.9 µM (active)
CC(=O)N[C@@H]1[C@@H](O[C@H]2O[C@H](CO)[C@H](O[C@H]3O[C@H](CO[C@@H]4O[C@@H](C)[C@H](O)[C@@H](O)[C@H]4O)[C@@H](O)[C@H](O)[C@H]3O)[C@H](O[C@@H]3O[C@H](CO)[C@@H](O)[C@H](O)[C@H]3NC(C)=O)[C@H]2O)[C@H](O)[C@@H](CO[C@H]2O[C@H](CO)[C@@H](O)[C@H](O)[C@H]2O)O[C@H]1O,Kd,"protein: TAIL SPIKE PROTEIN(D339A mutant), PDB entry 2x6y",26 µM (active)
same,Kd,"protein: TAIL SPIKE PROTEIN, PDB entry 2x85",129 µM (active)
CC(=O)N[C@H]1[C@H](O[C@H]2[C@H](O)[C@@H](O)[C@H](O[C@H]3[C@H](O)[C@@H](CO)OC[C@@H]3NC(C)=O)O[C@@H]2C(=O)O)O[C@H](CO)[C@@H](O)[C@@H]1O[C@@H]1O[C@H](C(=O)O)[C@@H](O)[C@H](O)[C@H]1O,Kd,"protein: murine cd44 hyaluronan binding domain, PDB entry 4mrd",428 µM (active)
CC(=O)N[C@@H]1[C@@H](O[C@H]2O[C@H](CO)[C@H](O[C@H]3O[C@H](CO[C@@H]4O[C@@H](C)[C@H](O)[C@@H](O)[C@H]4O)[C@@H](O)[C@H](O)[C@H]3O)[C@H](O[C@@H]3O[C@H](CO)[C@@H](O)[C@H](O)[C@H]3NC(C)=O)[C@H]2O)[C@H](O)[C@@H](CO[C@H]2O[C@H](CO)[C@@H](O)[C@H](O)[C@H]2O)O[C@@H]1O,Kd,"protein: TAIL SPIKE PROTEIN(E372Q mutant), PDB entry 2x6w",0.079 µM (active)
CC(=O)N[C@H]1[C@H](O[C@@H]2[C@@H](O)[C@@H](O)O[C@H](CO)[C@@H]2O[C@H]2O[C@H](CO[C@@H]3O[C@@H](C)[C@H](O)[C@@H](O)[C@H]3O)[C@@H](O)[C@H](O)[C@H]2O)O[C@H](CO)[C@@H](O)[C@@H]1O,Kd,"protein: TAIL SPIKE PROTEIN(D339N mutant), PDB entry 2x6x",210 µM (active)
CC(=O)N[C@@H]1[C@@H](O)[C@H](O[C@@H]2O[C@H](CO)[C@@H](O[C@@H]3O[C@H](CO[C@H]4O[C@H](CO)[C@@H](O)[C@H](O)[C@@H]4O[C@@H]4O[C@H](CO)[C@@H](O)[C@H](O)[C@H]4NC(C)=O)[C@@H](O)[C@H](O[C@H]4O[C@H](CO)[C@@H](O)[C@H](O)[C@@H]4O[C@@H]4O[C@H](CO)[C@@H](O)[C@H](O)[C@H]4NC(C)=O)[C@@H]3O)[C@H](O)[C@H]2NC(C)=O)[C@@H](CO)O[C@H]1NC(=O)C[C@H](N)C(=O)O,Kd,"protein: LECTIN, PDB entry 3zyr",4.6 µM (active)
CC(=O)N[C@H]1[C@H](O[C@@H]2[C@H](O[C@]3(C(=O)O)C[C@H](O)[C@@H](NC(C)=O)[C@H]([C@H](O)[C@H](O)CO)O3)[C@@H](O)[C@H](O[C@H]3[C@H](O)[C@@H](O)[C@H](O)O[C@@H]3CO)O[C@@H]2CO)O[C@H](CO)[C@H](O)[C@@H]1O[C@@H]1O[C@H](CO)[C@H](O)[C@H](O)[C@H]1O,Kd,"protein: ECXA, PDB entry 4l6t",0.032 µM (active)
Nc1c(I)c(C(=O)O)c(I)c(C(=O)O)c1I,Kd,"protein: EXTRACELLULAR PROTEIN 6, PDB entry 4b9h",4.5 µM (active)
NCCCCNCCCN,Kd,"protein: Phospholipase A2 VRV-PL-VIIIa, PDB entry 4qf8",0.031 µM (active)
N/C=C/CCNCCCN,Kd,"protein: Putrescine-binding periplasmic protein (S38T, D39E, S87Y, A182D, D247S, F276W, L348Q mutation), PDB entry 4jdf",6400 µM (active)
COc1ccc2c(CC(=O)O)coc2c1,Kd,"protein: Pantothenate synthetase (T2A, E77G mutation), PDB entry 4ddh",500 µM (active)
NC1NC(=O)c2c(CCc3ccc(C(=O)N[C@@H](CCC(=O)O)C(=O)O)cc3)c[nH]c2N1 (stereo partly drawn),Kd,"protein: Folate receptor beta, PDB entry 4kn2",0.054 µM (active)
Nc1nc(N)c2nc(CNc3ccc(C(=O)N[C@@H](CCC(=O)O)C(=O)O)cc3)cnc2n1,Kd,"protein: Folate receptor beta, PDB entry 4kn1",0.144 µM (active)
NC1NC(=O)c2nc(CNc3ccc(C(=O)N[C@@H](CCC(=O)O)C(=O)O)cc3)cnc2N1 (stereo partly drawn),Kd,"protein: Folate receptor alpha, PDB entry 4lrh",0.00019 µM (active)
same,Kd,"protein: Folate receptor beta, PDB entry 4kmz",0.0027 µM (active)
N[C@H](CNc1nc(-c2ccncc2)nc2sc3c(c12)CCCC3)Cc1ccccc1,Kd,"protein: PROTEIN KINASE C IOTA TYPE, PDB entry 3zh8",0.341 µM (active)
